Measurements as given in PubChem BioAssay AID1159580 (chemical genetic matrix, 2015).
Out of some 5,500 compounds screened, about 2,000 (36%) were called active. Inconclusive results (about 18%) are left out. Cut-off read from the data, not from the text of the source: active = normalized growth mostly below about 0.91 (no sharp cut-off); inconclusive = no clear call, values can overlap the other calls; inactive = mostly above about 0.92. This is one part of the list.

Experiment: chemical genetic growth profiling, strain panel (AID 1159580);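 note: tested at 20 µM; growth read once vehicle control cultures reached saturation at 30 °C; 1 = growth at the plate median or of vehicle wells; lower values mean less growth of the strain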
Conditions: growth OD

Measured: normalized growth

CCCCC1=NC2(CCCC2)C(=O)N1Cc1ccc(-c2ccccc2-c2nn[nH]n2)cc1
inactive: S. cerevisiae deletion strains, locus YKL009W, strain mrt4, hits give low values 0.952 | S. cerevisiae deletion strains, locus YKL068W, hits give low values 0.98 | S. cerevisiae deletion strains, locus YKL085W, strain MDH1 (second series), hits give low values 0.986 | S. cerevisiae deletion strains, locus YKL085W, strain MDH1, hits give low values 0.986 | S. cerevisiae deletion strains, locus YKL160W, strain elf1, hits give low values 1.01 | S. cerevisiae deletion strains, locus YKL190W, strain CNB1, hits give low values 0.986 | S. cerevisiae deletion strains, locus YKR001C, strain vps1, hits give low values 0.996 | S. cerevisiae deletion strains, locus YKR026C, strain gcn3, hits give low values 1.01 | S. cerevisiae deletion strains, locus YKR091W, strain srl3, hits give low values 1.02 | S. cerevisiae deletion strains, locus YLL001W, strain dnm1, hits give low values 1.01 | S. cerevisiae deletion strains, locus YLL026W, hits give low values 1.02 | S. cerevisiae deletion strains, locus YLL041C, strain sdh2, hits give low values 1.01 | S. cerevisiae deletion strains, locus YLR027C, strain aat2, hits give low values 0.999 | S. cerevisiae deletion strains, locus YLR039C, strain RIC1, hits give low values 0.969 | S. cerevisiae deletion strains, locus YLR058C, strain SHM2, hits give low values 0.964 | S. cerevisiae deletion strains, locus YLR102C, strain apc9, hits give low values 0.981 | S. cerevisiae deletion strains, locus YLR113W, strain HOG1, hits give low values 1.02 | S. cerevisiae deletion strains, locus YLR221C, strain rsa3, hits give low values 1.01 | S. cerevisiae deletion strains, locus YLR258W, strain gsy2, hits give low values 1.02 | S. cerevisiae deletion strains, locus YLR262C, strain YPT6 (second series), hits give low values 1.04 | S. cerevisiae deletion strains, locus YLR262C, strain YPT6, hits give low values 0.947 | S. cerevisiae deletion strains, locus YLR268W, strain sec22, hits give low values 1.09 | S. cerevisiae deletion strains, locus YLR320W, strain mms22, hits give low values 1.02 | S. cerevisiae deletion strains, locus YLR330W, strain CHS5, hits give low values 0.987 | S. cerevisiae deletion strains, locus YLR342W, strain FKS1 (second series), hits give low values 0.96 | S. cerevisiae deletion strains, locus YLR342W, strain FKS1, hits give low values 1.02 | S. cerevisiae deletion strains, locus YLR357W, strain rsc2, hits give low values 1.01 | S. cerevisiae deletion strains, locus YLR370C, strain arc18, hits give low values 1.01 | S. cerevisiae deletion strains, locus YLR371W, strain rom2, hits give low values 0.972 | S. cerevisiae deletion strains, locus YLR384C, strain iki3, hits give low values 1 | S. cerevisiae deletion strains, locus YLR418C, strain cdc73, hits give low values 0.993 | S. cerevisiae deletion strains, locus YML016C, strain PPZ1, hits give low values 0.984 | S. cerevisiae deletion strains, locus YML032C, strain rad52, hits give low values 1.02 | S. cerevisiae deletion strains, locus YML120C, strain ndi1, hits give low values 0.997 | S. cerevisiae deletion strains, locus YML124C, strain tub3, hits give low values 0.977 | S. cerevisiae deletion strains, locus YMR058W, strain fet3, hits give low values 1 | S. cerevisiae deletion strains, locus YMR078C, strain ctf18, hits give low values 0.991 | S. cerevisiae deletion strains, locus YMR125W, strain sto1, hits give low values 1.01 | S. cerevisiae deletion strains, locus YMR129W, hits give low values 1.01 | S. cerevisiae deletion strains, locus YMR205C, strain PFK2, hits give low values 1.03 | S. cerevisiae deletion strains, locus YMR223W, strain ubp8, hits give low values 0.957 | S. cerevisiae deletion strains, locus YMR231W, strain pep5, hits give low values 1.02 | S. cerevisiae deletion strains, locus YMR263W, strain SAP30, hits give low values 0.998 | S. cerevisiae deletion strains, locus YMR307W, strain GAS1, hits give low values 0.964 | S. cerevisiae deletion strains, locus YNL067W, strain RPL9B, hits give low values 1.04 | S. cerevisiae deletion strains, locus YNL071W, strain lat1, hits give low values 1 | S. cerevisiae deletion strains, locus YNL128W, strain TEP1, hits give low values 0.968 | S. cerevisiae deletion strains, locus YNL153C, strain GIM3, hits give low values 1.03 | S. cerevisiae deletion strains, locus YNL183C, strain NPR1, hits give low values 0.966 | S. cerevisiae deletion strains, locus YNL209W, strain ssb2, hits give low values 1.01 | S. cerevisiae deletion strains, locus YNL233W, strain BNI4, hits give low values 1.04 | S. cerevisiae deletion strains, locus YNL248C, strain rpa49, hits give low values 1.04 | S. cerevisiae deletion strains, locus YNL250W, strain rad50, hits give low values 0.978 | S. cerevisiae deletion strains, locus YNL271C, strain bni1, hits give low values 1 | S. cerevisiae deletion strains, locus YNL298W, strain CLA4, hits give low values 0.971 | S. cerevisiae deletion strains, locus YNL307C, strain MCK1, hits give low values 0.99 | S. cerevisiae deletion strains, locus YNL322C, strain KRE1 (second series), hits give low values 1.03 | S. cerevisiae deletion strains, locus YNL322C, strain KRE1, hits give low values 0.986 | S. cerevisiae deletion strains, locus YNR049C, strain mso1, hits give low values 1 | S. cerevisiae deletion strains, locus YNR052C, strain pop2, hits give low values 0.999 | S. cerevisiae deletion strains, locus YOL006C, strain TOP1, hits give low values 1.1 | S. cerevisiae deletion strains, locus YOL012C, strain htz1 0.917 | S. cerevisiae deletion strains, locus YOL147C, strain pex11, hits give low values 0.992 | S. cerevisiae deletion strains, locus YOR001W, strain rrp6, hits give low values 1.01 | S. cerevisiae deletion strains, locus YOR061W, strain CKA2, hits give low values 0.97 | S. cerevisiae deletion strains, locus YOR069W, strain VPS5, hits give low values 0.991 | S. cerevisiae deletion strains, locus YOR070C, strain gyp1, hits give low values 1.01 | S. cerevisiae deletion strains, locus YOR080W, strain dia2, hits give low values 1 | S. cerevisiae deletion strains, locus YOR083W, strain WHI5, hits give low values 1.03 | S. cerevisiae deletion strains, locus YOR106W, strain vam3, hits give low values 1.02 | S. cerevisiae deletion strains, locus YOR136W, strain idh2, hits give low values 0.967 | S. cerevisiae deletion strains, locus YOR144C, strain elg1, hits give low values 0.987 | S. cerevisiae deletion strains, locus YOR184W, strain ser1, hits give low values 0.979 | S. cerevisiae deletion strains, locus YOR231W, strain MKK1, hits give low values 0.981 | S. cerevisiae deletion strains, locus YOR265W, strain rbl2, hits give low values 1.01 | S. cerevisiae deletion strains, locus YOR270C, strain vph1, hits give low values 1.08 | S. cerevisiae deletion strains, locus YOR290C, strain snf2, hits give low values 1.01 | S. cerevisiae deletion strains, locus YOR316C, strain cot1, hits give low values 0.984 | S. cerevisiae deletion strains, locus YPL051W, strain arl3, hits give low values 0.984 | S. cerevisiae deletion strains, locus YPL055C, strain LGE1, hits give low values 0.959 | S. cerevisiae deletion strains, locus YPL078C, strain atp4, hits give low values 1.01 | S. cerevisiae deletion strains, locus YPL106C, strain sse1, hits give low values 1.01 | S. cerevisiae deletion strains, locus YPL240C, strain hsp82, hits give low values 1 | S. cerevisiae deletion strains, locus YPL241C, strain CIN2, hits give low values 0.99 | S. cerevisiae deletion strains, locus YPL256C, strain CLN2, hits give low values 0.985 | S. cerevisiae deletion strains, locus YPR119W, strain clb2, hits give low values 0.986 | S. cerevisiae deletion strains, locus YPR141C, strain kar3, hits give low values 0.971 | S. cerevisiae deletion strains, locus YPR163C, strain tif3, hits give low values 0.995 | S. cerevisiae deletion strains, locus YPR167C, strain met16, hits give low values 0.991 | S. cerevisiae deletion strains, strain wtn01, hits give low values 1.02 | S. cerevisiae strains, strain wild type, hits give low values 0.978
